# Marburg entry inh: qHTS for inhibitors of binding or entry into cells for Marburg Virus. Potency, µM (top dose mostly 37.8 µM), without a hit: at the top dose activity change, negative = inhibition, most hits filed as inhibitors. 1.8% of 300,000 active. Marburg virus pseudotyped entry inhibition, cell reporter; calls by dose curve; tested in HEK293 cells
# VACV Venus inh: qHTS for Stage-Specific Inhibitors of Vaccinia Orthopoxvirus: Venus Reporter Primary qHTS. Vaccinia virus Venus reporter expression, fluorescence. Potency, µM (top dose mostly 36.5 µM), inactives show at the top dose activity change, negative = inhibition, hits mostly inhibitors. 0.46% of 330,000 active. AID 720580, 2013; calls by dose curve; tested in A549 cells; further: nearly all actives have a fitted effect of over 30% in size
# VACV mCherry inh: qHTS for Stage-Specific Inhibitors of Vaccinia Orthopoxvirus: mCherry Reporter Primary qHTS; Potency, µM (highest dose often 36.5 µM), for the others: top-dose activity change, negative = inhibition, hits mostly inhibitors; 0.63% of 310,000 active; Vaccinia virus mCherry reporter infection, fluorescence; calls by dose curve; tested in A549 cells; further: nearly all actives have a fitted effect of over 35% in size
# LASV entry inh: qHTS for Inhibitors of binding or entry into cells for Lassa Virus. AID 540256, 2011. 1.2% of 300,000 active. Lassa virus pseudotype entry inhibition, cell reporter. Potency, µM (top dose mostly 37.9 µM), for the others: at the highest dose activity change, negative = inhibition, usual class: inhibitors; calls by dose curve; tested in HEK293 cells; further: nearly all actives have a fitted effect of over 50% in size
# * hit, by the source's call; i = inactive; ? = inconclusive; . = no result given; ! = not active in a repeat; [ ] = dose if it differs, or a comment. This is a sample that favours compounds with a hit; in the whole collection about 2.5% have one here. On the % scale 0 is the no-effect control and ±100 the full control effect; potency means the concentration at half of the fitted maximal effect.
SMILES,Marburg entry inh,VACV Venus inh,VACV mCherry inh,LASV entry inh
COC[C@H]1O[C@@H](c2c(OC)cc(OC)cc2OC)[C@H](OC)[C@@H](OC)[C@H]1OC,-10%[14.2 µM],.,.,.
Cc1oc(=O)c(NC(=O)c2ccccc2)cc1C(=O)c1ccccc1,2%,.,.,?
O=C(NC1=NCCS1)C1CCN(S(=O)(=O)c2cc([N+](=O)[O-])ccc2Cl)CC1,?,-24%,?,-20%
COCc1c(C(=O)NC2CCCCC2)cnn1-c1nccc(-c2cc(C)sc2C)n1,.,-1%,-2%,.
CCCCCc1cc(=O)oc2c(C(CCN3CCCCC3)c3ccc(OC)cc3)c(OC)cc(OC)c12 (stereo not drawn),.,?,13µM*,.
COc1ccc(C2(O)CCN(C(=O)NC3CCCCC3)CC2)cc1,3.7µM*,-6%,-17%,-6%
COC(=O)c1sccc1S(=O)(=O)N1CCC(n2c(CC3CCCC3)nc3cccnc32)CC1,.,-5%,-11%,.
CCN(CC)CCCNC(=O)c1oc2ccc(S(=O)(=O)N3CC(C)CC(C)C3)cc2c1C (stereo not drawn),10µM*,-27%,?,?
Cc1ccc(NC(=O)CN(C)C(=O)Cn2ncc(Cl)c(Cl)c2=O)cc1,5µM*,?,?,16µM*
CC(=O)OCCNc1cc(Sc2nc3ccccc3[nH]2)c2nonc2c1[N+](=O)[O-],24%,112µM*,?,0%
Cc1cc(C)nc(Nc2nc3ccccc3o2)n1,-1%[46.1 µM],-11%[7.34 µM],-18%[7.34 µM],-20%
O=C(Nc1nc(-c2ccccc2)c(-c2ccccc2)s1)c1ccc(S(=O)(=O)N(CCCl)CCCl)cc1,?,-11%,i,5µM*
COc1cccc(-c2sc3ccccc3c2-c2ccc(OCCN3CCCC3)cc2)c1,.,13µM*,?,.
C=C1C=C(C(F)F)n2ncc(C(=O)N3CCc4ccccc4C3)c2N1,.,-16%,4%,.
CCNC(=O)c1cc(NC(=O)COC)cc2nc(-c3ccncc3)n(C)c12,.,-9%,-13%,.
COc1ccccc1N(CC(=O)NC1CCCC1)S(=O)(=O)c1ccc(C)cc1,-10%,-13%,-10%,?
NC(=O)C1CCN(C(=O)CN2C(=O)c3ccccc3S2(=O)=O)CC1,3%,.,.,-2%
O=C(OC1CNC(C#Cc2cc3ncnc(Nc4ccc5c(cnn5Cc5ccccc5)c4)c3s2)C1)N1CCOCC1 (stereo not drawn),.,.,.,1.3µM*
CCCOc1ccc(/C=C/C(=O)Nc2ccc([N+](=O)[O-])cc2)cc1,1.8µM*,-10%,-18%,?
O=C(C1CC12CCN(Cc1cccc3cccnc13)CC2)N1CCN(Cc2cccs2)CC1 (stereo not drawn),.,-5%,-11%,.
Nc1nc(N)c2cc(CNc3ccc(Cl)c(Cl)c3)ccc2n1,.,5.6µM*,?,.
Cc1cc(C)c2ccc(N)nc2c1O,?,?,13µM*,?
CC(=O)c1c(C)[nH]c(C(=O)Nc2cccc(S(=O)(=O)N(C)c3ccccc3)c2)c1C,13µM*,-17%,-11%,?
O=C(NC(c1ccc(F)cc1)c1ccc2ccccc2n1)C1CCN(CCOc2ccc(F)cc2)CC1 (stereo not drawn),.,10µM*,11µM*,.
Cc1ccc2cc(C(c3nnnn3C3CCCC3)N3CCN(c4ccccc4)CC3)c(=O)[nH]c2c1 (stereo not drawn),?,.,.,-26%
SMILES,Marburg entry inh,VACV Venus inh,VACV mCherry inh,LASV entry inh
Cc1cccc(-c2cccc(NC(=O)C3CCCN(C(=O)c4ocnc4C)C3)c2)c1 (stereo not drawn),?,?,-21%,3.5µM*
CC1CN(CCC(=O)NC(c2cccnc2)C(F)(F)F)Cc2cc(Cl)ccc2O1 (stereo not drawn),.,-10%,-10%,.
N#C/C(=C\c1ccc(-c2cc(Cl)ccc2Cl)o1)C(=O)Nc1cccc2ncccc12,?,.,.,3.7µM*
Cc1nc(SCC(=O)NCc2ccco2)c2c(C)c(C)sc2n1,15µM*,.,.,?
NC(=S)N=Nc1c(O)n(Cc2ccccc2)c2ccccc12,-17%,0.32µM*,?,-9%
CCCCOc1cccc(C(=O)NC(=S)Nc2cccnc2)c1,?,-1%,?,?
CCCCNc1ncnc2c1cnn2-c1ccc(Cl)cc1,.,-21%,-10%,.
Cc1cccc(NC(=O)c2cc(NC(=O)C3CCCCC3C(=O)O)ccc2N2CCOCC2)c1 (stereo not drawn),2%,-14%,i,12%
Clc1ccc(-n2cccc2CN2CCOc3ccc(CN4CCOCC4)cc3C2)nc1,.,-14%,i,.
CCSc1nsc(NC(=O)Nc2cccc(OC)c2)n1,11µM*,?,?,?
CCN(CC)CCN(Cc1cc2cc3c(cc2[nH]c1=O)OCCO3)C(=S)NCCCOC,1%,-23%,-6%,12%
Cc1cccc2cc(CN(C(=O)c3ccc(C(F)(F)F)cc3)C3CC3)c(N3CCC(O)CC3)nc12,.,1%,-12%,.
O=C(N/N=C/c1ccco1)C1CC1,14%,-8%,i,19%
Cc1cc2c(c(-c3nc4ccccc4s3)c1)OC(CNC(=O)c1occc1C)C2 (stereo not drawn),.,7%,-9%,.
COc1ccccc1-n1c(N)c(C(=O)NC[C@H]2CCCO2)c2nc3ccccc3nc21,-8%,.,.,.
CNC(=O)CSc1nc2cc(S(=O)(=O)Nc3ccccc3OC)ccc2o1,13%[46.1 µM],?,13µM*,7%[46.1 µM]
CC(C)(C)NC(=O)C(c1ccc(O)cc1)N(C(=O)CCC(=O)Nc1nccs1)c1cccc(F)c1 (stereo not drawn),2.3µM*,-2%,1%,0%[46.1 µM]
Cc1oc(C(=O)Nc2ccc(O)cc2)cc1COc1ccccc1,?,-17%,-24%,20µM*
CC(=O)c1cccc(-n2nnnc2SCC(=O)Nc2ccccc2N2CCCCC2)c1,11µM*,-37%,-24%,?
Cc1cccc(NS(=O)(=O)c2ccc(C)c(C(=O)OCC(=O)Nc3cc(C)on3)c2)c1,?,9%,22µM*,4.5µM*
CCOc1ccc(/C=C/C(=O)C(C(N)=O)=C2SCCS2)cc1,?,-26%,4.5µM*,2%
Cc1[nH]c2ccccc2c1/C=C/c1cc[n+](C)cc1,-8%,27%,-22%,?
COc1ccc(C=CC(=O)c2ccc(OC)c(OC)c2)cc1O,.,10µM*,?,.
COc1ccc(CC(=O)N2CCc3cc(OC)c(OC)cc3C2COc2ccc(OC)cc2)cc1 (stereo not drawn),.,-11%,-9%,?
C=CC(=O)N1C/C=C\C(c2ccc(OC)cc2)N(Cc2ccc(F)cc2)C(=O)C1 (stereo not drawn),.,0.89µM*,?,.
COc1ccc(Cl)cc1NC(=O)CN(C)C1CCCCC1,?,-26%,i,-17%
